Measurements reported in publication PMC4336329 (PLoS ONE, 2015).
In all, about 310,000 compounds went through this assay and about 2,200 (0.71%) showed an effect of 50% or more. Effects have a minus sign here. The full list was thinned out, with strong results kept by preference.

These compounds were tested against human ether-à-go-go-related gene (hERG) potassium channel (human, UniProt Q12809) (assay: primary screen, population patch clamp on CHO cells stably expressing hERG; higher = less effect of the substance).
human ether-à-go-go-related gene (hERG) potassium channel, sequence (Q12809 whole entry, looked up): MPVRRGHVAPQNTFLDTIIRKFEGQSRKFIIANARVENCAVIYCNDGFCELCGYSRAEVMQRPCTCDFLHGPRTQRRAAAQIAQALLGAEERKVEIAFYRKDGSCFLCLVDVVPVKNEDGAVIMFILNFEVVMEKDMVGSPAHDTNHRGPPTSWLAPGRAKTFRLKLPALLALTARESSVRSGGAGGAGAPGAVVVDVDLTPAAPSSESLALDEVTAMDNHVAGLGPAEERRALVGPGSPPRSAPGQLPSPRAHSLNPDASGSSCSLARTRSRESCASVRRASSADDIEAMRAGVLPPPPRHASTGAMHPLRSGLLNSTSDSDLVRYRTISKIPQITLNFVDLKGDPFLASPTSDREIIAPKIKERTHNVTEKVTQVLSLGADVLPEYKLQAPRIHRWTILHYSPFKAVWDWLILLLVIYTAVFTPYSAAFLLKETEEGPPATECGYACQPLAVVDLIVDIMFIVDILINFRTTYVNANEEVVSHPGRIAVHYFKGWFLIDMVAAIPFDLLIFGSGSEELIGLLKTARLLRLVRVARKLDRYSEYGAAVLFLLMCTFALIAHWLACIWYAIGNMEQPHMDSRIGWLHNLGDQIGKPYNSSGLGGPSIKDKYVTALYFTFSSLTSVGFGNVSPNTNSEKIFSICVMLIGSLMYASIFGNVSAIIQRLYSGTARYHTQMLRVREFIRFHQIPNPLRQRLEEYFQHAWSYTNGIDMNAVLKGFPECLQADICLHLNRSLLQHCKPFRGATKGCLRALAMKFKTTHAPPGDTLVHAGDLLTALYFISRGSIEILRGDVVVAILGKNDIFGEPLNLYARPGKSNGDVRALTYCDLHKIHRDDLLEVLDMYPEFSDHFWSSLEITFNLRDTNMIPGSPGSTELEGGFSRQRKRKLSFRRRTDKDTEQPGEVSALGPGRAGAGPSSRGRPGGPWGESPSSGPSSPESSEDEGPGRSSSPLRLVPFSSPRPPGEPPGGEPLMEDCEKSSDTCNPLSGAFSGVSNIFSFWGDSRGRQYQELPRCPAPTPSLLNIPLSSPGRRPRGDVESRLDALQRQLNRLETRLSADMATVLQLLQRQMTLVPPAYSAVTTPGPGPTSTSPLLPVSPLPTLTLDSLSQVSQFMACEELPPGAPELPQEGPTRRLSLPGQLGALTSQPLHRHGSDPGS

Point of comparison: `Cc1cccn2c(CN3CCCC(c4ccccc4)C3)c(C(=O)N3CCOCC3)nc12` (stereo not drawn), “hERG current change (%, negative = inhibition) at 1uM” value -53.3%. Against it:
- COc1ccc(-c2coc3c(CN4CCOCC4)c(O)ccc3c2=O)cc1 — higher, 0.432%
- Cc1ccc(C(=O)c2coc3ccc(O)c(CN4CCN(C)CC4)c23)cc1 — higher, -25.5%
- COc1ccc(C(=O)c2coc3ccc(O)c(CN4CCOCC4)c23)cc1 — higher, 1.63%
- COc1ccc(C(=O)c2coc3ccc(O)c(CN4CCCCC4)c23)cc1 — lower, -61.4%
- COc1ccc(OC)c(C(=O)c2coc3ccc(O)c(CN4CCOCC4)c23)c1 — higher, -6.28%
- COc1ccc(-c2coc3c(CN4CCCCC4C)c(O)ccc3c2=O)cc1 (stereo not drawn) — higher, 7.15%
- COc1ccc(-c2coc3c(CN4CCCCC4)c(O)c(CN4CCCCC4)c(O)c3c2=O)cc1 — lower, -88%
- COc1ccc(C(=O)c2coc3ccc(O)c(CN4CCCC4)c23)cc1 — lower, -56.9%
- Cl.O=C(c1ccccc1)c1coc2ccc(O)c(CN3CCOCC3)c12 — higher, -21%
- CC1CCCCN1Cc1nc2c(c(=O)n(C)c(=O)n2C)n1Cc1c(F)cccc1Cl (stereo not drawn) — higher, 11.4%
- C/C(N)=C(/C#N)C(=O)CSc1nc2ccccc2[nH]1 — higher, 5.05%
- COc1ccc(NC(=O)CNC(c2ccccc2)c2ccccc2)cc1.O=C(O)C(=O)O — higher, 14.5%
- O=C(COC(=O)Cc1ccc(Br)cc1)NC1CCCCCC1 — higher, 11.4%
- O=C(Cn1cnc2ccccc21)Nc1ccc(F)c(F)c1 — higher, 3.75%
- Cc1ccc(NC(=O)Cn2cnc3ccccc32)cc1C — higher, 6.29%
- O=C(Cn1cnc2ccccc21)Nc1ccc(C(=O)O)cc1.O=C(O)C(=O)O — higher, -52.9%
- Cc1ncc(CSc2ccc(Cl)cc2)c(CO)c1O — higher, 12.9%
- COCCCNC(=O)c1ccc2nc(Cc3ccc(OC)cc3)oc2c1 — higher, 10.8%
- Cn1nnnc1Sc1ncnc2scc(-c3cccc(S(C)(=O)=O)c3)c12 — higher, 12.6%
- CCOc1ccccc1CN1CCN(Cc2ccc(C)o2)CC1CCO (stereo not drawn) — higher, -9.63%
- CCOc1ccccc1CN1CCN(C2CCSCC2)CC1CCO (stereo not drawn) — higher, -7.19%
- Cc1ccc(CN2CCN(Cc3cc4ccccc4o3)CC2CCO)cc1 (stereo not drawn) — higher, -12.5%
- Cc1ccc(CN2CCN(Cc3ccc(OCCO)cc3)CC2CCO)o1 (stereo not drawn) — higher, 1.83%
- CCOc1ccc(CN2CCN(C3CCSCC3)CC2CCO)cc1 (stereo not drawn) — lower, -76.2%
- OCCC1CN(Cc2cc3ccccc3o2)CCN1Cc1ccc(F)cc1 (stereo not drawn) — higher, 15.2%
- CCOc1ccc(CN2CCN(Cc3cnc(-c4ccccc4)s3)CC2CCO)cc1 (stereo not drawn) — lower, -90.1%
- CCOc1ccc(CN2CCN(Cc3cc4ccccc4o3)CC2CCO)cc1 (stereo not drawn) — lower, -82%
- CCOc1ccc(CN2CCN(Cc3ccc(C)o3)CC2CCO)cc1 (stereo not drawn) — lower, -87.8%
- CCOc1ccc(CN2CCN(C3CCC3)CC2CCO)cc1 (stereo not drawn) — higher, 3.11%
- OCCC1CN(Cc2cnc(-c3ccccc3)s2)CCN1Cc1ccccc1 (stereo not drawn) — higher, 1.93%
- CCOc1ccc(CN2CCN(Cc3cnc(N4CCOCC4)s3)CC2CCO)cc1 (stereo not drawn) — higher, -19.2%
- O=C(CSc1nnc(CNC(=O)c2ccccc2)o1)NCc1ccc2c(c1)OCO2 — higher, 4.4%
- CCN1CCN(c2c(Cl)cccc2NC(=O)c2ccc([N+](=O)[O-])cc2)CC1 — higher, -15.9%
- CSc1ccccc1C(=O)C1CCCN(C(=O)CCc2cccnc2)C1 (stereo not drawn) — higher, 8.69%
- COc1ccc(NC(=O)CSc2nc3ccccc3c(=O)n2CCCO)cn1 — higher, -26.1%
- COc1ccc(OC)c(C2CC(=O)NC(SC)=C2C#N)c1 (stereo not drawn) — higher, 7.92%
- O=C(CSc1ccccc1)Nc1nnc(COc2ccc(Cl)cc2)s1 — higher, 3.34%
- COc1cc(CN2CCN(Cc3ccc4cc(F)ccc4n3)CC2CCO)cc(OC)c1 (stereo not drawn) — higher, -21.6%
- CCOc1ccccc1CN1CCN(Cc2ccc3cc(F)ccc3n2)CC1CCO (stereo not drawn) — higher, -44.1%
- CCOc1ccc(CN2CCN(Cc3ccc4cc(F)ccc4n3)CC2CCO)cc1 (stereo not drawn) — lower, -79.3%
- Cc1ccc(N/C(N)=N/c2nc(C)cc(C)n2)cc1 — higher, -24.7%
- Cc1cc(C)nc(/N=C(\N)Nc2ccc(OCCC(C)C)cc2)n1 — lower, -55.9%
- CCOc1ccc(N/C(N)=N/c2nc(C)cc(C)n2)cc1 — higher, 4.81%
- Cc1cc(C)nc(/N=C(\N)Nc2ccc(-c3ccccc3)cc2)n1 — lower, -59.8%
- Cc1cc(C)nc(/N=C(\N)Nc2ccc(SC(F)F)cc2)n1 — higher, -52.9%
- Cc1cc(C)nc(/N=C(\N)Nc2ccc(C(C)C)cc2)n1 — higher, -3.29%
- Cc1cc(=O)[nH]c(/N=C(\N)Nc2ccc(SC(F)F)cc2)n1 — higher, 1.96%
- CC(=O)Nc1ccc(N/C(N)=N/c2nc(C)cc(C)n2)cc1 — higher, 8.5%
- Cc1cc(C)nc(/N=C(\N)Nc2ccc(OCc3ccccc3)cc2)n1 — higher, -28.8%
- COc1cccc(N2CCN(S(=O)(=O)c3c(C)[nH]c(C)c3C(=O)N3CCCCC3)CC2)c1 — higher, 15.2%
- CC(C)(C)OC(=O)N1CCC(Cc2cc(-c3cccc(Br)c3)no2)(C(=O)O)CC1 — higher, -14%
- Cc1ccc(-n2nc3c(c2NC(=O)C2CC2)CS(=O)(=O)C3)cc1 — higher, -0.97%
- O=C(COC(=O)C1CCCCC1)Nc1ccccc1OC(F)F — higher, 12.3%
- Cc1cccn2c(CN[C@@H]3CCCC[C@H]3c3ccccc3)c(C(=O)N3CCOCC3)nc12 — higher, 4.31%
- Cc1cccn2c(CN3CCSCC3)c(C(=O)N3CCOCC3)nc12 — higher, -1.36%
- COc1cc2c(cc1OC)C1(Nc3c-2c(Cc2ccccc2)nn3-c2ccccc2)C(=O)Nc2ccccc21 (stereo not drawn) — higher, 12.4%
